Data on 40 molecules can be found in PubChem BioAssay (EPA / NIEHS).

Activity calls are given as the source filed them. How the source made its calls: active means hit-call score of the fitted dose curve at least 0.9, where 1 is the maximum; inactive means score below 0.9.

The nature of this assay: ATG_MRE_CIS: Attagene CIS-FACTORIAL HepG2 Assay for human Metal Responsive Element (MRE) (AID 2282954). As to conditions: HepG2 MRE cis-reporter transcription, Attagene multiplex; actives raise or lower the signal. The procedure: ATG_CIS is a cell-based, multiplexed-readout assay that uses HepG2, a human liver cell line, with measurements taken at 24 hours after chemical dosing in a 24-well plate.ATG_MRE_CIS is one of 52 assay component(s) measured or calculated from the ATG_CIS assay. It is designed to make measurements of mRNA induction, a form of inducible reporter, as detected with fluorescence intensity signals by Reverse transcription polymerase chain reaction (RT-PCR) and Capillary electrophoresis technology.Data from the assay component ATG_MRE_CIS was analyzed into 1 assay endpoint. This assay endpoint, ATG_MRE_CIS, was analyzed with bidirectional fitting relative to DMSO as the negative control and baseline of activity. Using a type of inducible reporter, measures of mRNA for gain or loss-of-signal activity can be used to understand the reporter gene at the transcription factor-level as they relate to the gene MTF1. Furthermore, this assay endpoint can be referred to as a primary readout, because this assay has produced multiple assay endpoints where this one serves a reporter gene function. To generalize the intended target to other relatable targets, this assay endpoint is annotated to the dna binding intended target family, where the subfamily is zinc finger.
Human liver HepG2 cells are transiently transfected with multiple reporter transcription units (MRTUs) in 6-well plates using FuGene 6 reagent (Roche; 3 ml FuGene/1 mg DNA). The MRTU constructs are regulated by a cis-regulating element (promoter). […] A major difference between the CIS and TRANS system is that in CIS activities of endogenous TFs are measured, whereas the TRANS assay evaluates changes in activities of exogenous, chimeric NR-Gal4 proteins. […] At the end of 24 hour incubation, total RNA was isolated using TriZol reagent (Invitrogen). The isolated RNA is then reverse-transcribed using oligo(dT) primer and Mo-MLV reverse transcriptase (Invitrogen) with DNAse I (Ambion) treatment for 30 min. The one-tenth of the produced cDNA was amplified by PCR using Taq DNA polymerase (Invitrogen) and two reporter sequence-specific primers. The PCR products were fluorescently labeled by primer extension with 6-arboxyfluorescein (6-FAM) 5'-labeled reporter sequence-specific primer (2 min at 95 C, 20 s at 68 C and 10 min at 72 C) and these products were digested with 5U of HpaI (New England Biolabs) for 2h at 37 C. The fragments were purified using Qiaquick PCR columns (Qiagen), analyzed on an ABI 3130xL genetic analyzer (Applied Biosystems) with peak positions identified by using a set of X-rhodamine (ROX)-labeled MapMarker1000 molecular weight standards (BioVentures). The raw capillary electrophoresis data was processed using Attagraph software (Attagene).
For the molecule `O=C1NC(=O)[C@@H]2CC=CC[C@H]12`, the call was inactive.
As to `C=CN1CCCCCC1=O`, the outcome was inactive.
As for `CC(C)n1c(/C=C/[C@@H](O)C[C@@H](O)CC(=O)O)c(-c2ccc(F)cc2)c2ccccc21`, the molecule was classed as inactive.
Consider `CC(O)(P(=O)(O)O)P(=O)(O)O`, for which the molecule was classed as inactive.
Same read-out and setting: next, `Brc1ccc(Oc2ccc(Br)cc2)cc1`: “inactive”; `CC(C)CC(=O)O`: “inactive”.
The same measure, in the same setting: next, `NC(=O)c1ccc(N)cc1`: “inactive”.
For the molecule `CC/C=C\CCO`, the molecule was classed as inactive.
The term AC50 denotes the concentration at which the activity in the assay is half-maximal. Regarding `CCCc1c(OCCCCc2nn[nH]n2)ccc(C(C)=O)c1O`, the AC50 is 128 µM (active).
In the case of `COC(=O)c1ccccc1`, the call was inactive.
In the case of `C1=CCC=C1`, the result was inactive.
As for `COc1ccccc1OCC(O)CO` (stereo not given), the molecule was classed as inactive.
On the same count and under the same terms, as for `CCOC(=O)CC(=O)OCC`, the entry is “inactive”.
The same measure, in the same setting: next, `CC[N+](CC)(CC(=O)Nc1c(C)cccc1C)Cc1ccccc1`: “inactive”; `NC(=O)c1ccc([N+](=O)[O-])cc1Cl`: “inactive”.
The same measure, in the same setting: next, `CCCCCCOC(=O)CCCCCCCC(=O)OCCCCCC`: “inactive”; `OCCN(CCO)c1cccc(Cl)c1`: “inactive”; `O=C(Oc1ccccc1)c1ccccc1`: “inactive”.
As for `CCCCn1cc[n+](C)c1`, the outcome was inactive.
For `CC(C)(Oc1ccc(Cl)cc1)C(=O)O`, the outcome was inactive.
In the case of `COCCCN`, the call was inactive.
Same read-out and setting: next, `C=C(C)C(=O)OCC1CCCO1` (stereo not given): “inactive”; `CCOC(=O)c1ccccc1`: “inactive”.
Still for that read-out and setting: as for `CCCCCCCCCC/C=C/C1CC(=O)OC1=O` (stereo not given), the entry is “inactive”; as for `COc1c2occc2cc2ccc(=O)oc12`, “inactive”.
Still for that read-out and setting: next, `CCC(=O)OCc1ccc(OC)cc1`: “inactive”.
On to `CN(C)c1ccc(C(c2ccccc2)c2ccc(N(C)C)cc2)cc1`, for which the call was inactive.
Same read-out and setting: as for `Clc1ccccn1`, the entry is “inactive”; as for `Cc1ccccc1S(N)(=O)=O`, “inactive”; as for `CC/C=C\CC1=C(C)CCC1=O`, “inactive”.
Consider `NC(N)=Nc1nc(CSCCC(N)=NS(N)(=O)=O)cs1`, for which the molecule was called inactive.
Take `CC/C=C\CC/C=C/C(OCC)OCC`: the AC50 is 136 µM (active).
Take `CO[Si](CCCNCCN)(OC)OC`: the call was inactive.
As to `N#CCN(CC#N)CCN(CC#N)CC#N`, the result was inactive.
With `CCC(C)(CCC(C)C)C(=O)O` (stereo not given), the outcome was inactive.
Same read-out and setting: as for `O=C(O)/C=C/C(=O)O`, the entry is “inactive”; as for `Cc1ccnc(N)c1`, “inactive”.
Regarding `CCCCCCC1CCC(=O)O1` (stereo not given), the outcome was inactive.
The same measure, in the same setting: as for `CN(C)Cc1cc(C(C)(C)C)c(O)c(C(C)(C)C)c1`, the entry is “inactive”.
Take `Nc1nnc(-c2ccc([N+](=O)[O-])o2)o1`: the result was inactive.
